Assay outcomes deposited in PubChem BioAssay by National Center for Advancing Translational Sciences (NCATS).
MCF10A rerep: DNA re-replication induction in MCF 10a cells; MCF 10A DNA re-replication, Hoechst nuclear intensity, 48 h; Potency, µM (titrated, usually from 46.1 µM), without a hit: at the top dose activity, positive = re-replication, actives largely listed as activators; hit rate 2.9% among 350,000; AID 624296; further: % of control where 0% means no effect; nearly all actives have a fitted effect of over 50% in size
SW480 rereplic: DNA re-replication induction in SW480 cells; hit rate 1.8% among 340,000; Potency, µM (highest dose often 46.1 µM), for the others: top-dose re-replication activation, usual class: activators; SW480 DNA re-replication, Hoechst DNA content imaging, 48 h; further: % of control where 0% means no effect; nearly all actives have a fitted effect of over 55% in size
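First, 250 cells per well were seeded. Next, compound or vehicle (23 nL) was pinned in, plates sat 48 hr at 37 C. Finally Hoechst was added for 40 min before fluorescence scanning.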
PINK1 modulator: modulators of PINK1 expression; hit rate 0.2% among 410,000; Potency, µM (doses to about 76.6 µM), inactives show top-dose activation (PINK1 increase), actives largely listed as activators; PINK1 immunofluorescence, high-content cytometry, 24 h; active means well fitted activation curve with a large enough effect; inconclusive means small, poorly fitted or top-dose-only effect; cell line not stated here; further: % of control where 0% means no effect; nearly all actives have a fitted effect of over 65% in size
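PINK1 protein level read as immunofluorescence by microplate cytometer in a fixed, stained stable cell line after 24 h exposure to five compound concentrations, with CCCP as control.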
KB-3-1 tox: KB-3-1 parental cell cytotoxicity; KB-3-1 viability, CellTiter-Glo ATP luminescence, 72 h; Potency, µM (titrated, usually from 46.1 µM), hits mostly cytotoxic; hit rate 1.4% among 400,000; AID 1347075; further: on the % scale 0 is the no-effect control and ±100 the full control effect; nearly all actives have a fitted effect of over 60% in size
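Viability of parental KB-3-1 cells, measured by CellTiter-Glo luminescence, followed a 72 h incubation at 37 °C with pinned compounds in phenol-red-free DMEM containing 10% FBS.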
KB-V1 cytotox: kills drug-selected multidrug resistant KB-V1 cells; KB-V1 MDR cells viability, CellTiter-Glo, 72 h; hit rate 3.4% among 400,000; AID 1347076; Potency, µM (titrated, usually from 46.1 µM), actives largely listed as cytotoxic; further: on the % scale 0 is the no-effect control and ±100 the full control effect; nearly all actives have a fitted effect of over 60% in size
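qHTS viability screen in drug-selected KB-V1 MDR cells: 72 h compound treatment at 37 degrees C, ATP luminescence end point.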
Active calls of the source: *; i = inactive; ? = inconclusive; . = not tested or not shown; [ ] = dose if it differs, or a comment. Sampled rows, rich in hits. Any-hit rate of the full collection: about 6.7%. Unless noted, the call rests on the fitted dose curve; in most records, active means well fitted curve in the direction sought with a large enough effect; inconclusive means small, poorly fitted or top-dose-only effect, or another doubt; inactive means no such curve, though single readings can be large; an effect the other way counts as inactive or inconclusive. Potency means the concentration at half of the fitted maximal effect.

SMILES	MCF10A rerep	SW480 rereplic	PINK1 modulator	KB-3-1 tox	KB-V1 cytotox
CCN(CC)S(=O)(=O)c1cccc(NC(=O)COc2ccc(Cl)cc2Br)c1	16%	13%	14%	?	21µM*
Cc1sc2ncnc(N3CCC(C(=O)Nc4ccccc4C(C)(C)C)CC3)c2c1C	18%	?	1%	i	?
CCC(CC)CN1CCC(CN2CCNC(=O)C2=O)CC1	2.1µM*	-1%	0%	i	i
CN(c1ccc(Cl)cc1)c1cc(=O)n(C)c2ccccc12	16%	-5%[9.22 µM]	6%	?	?
O=C1/C(=C\c2ccco2)CCC/C1=C\c1ccco1	21µM*	?	?	i	i
CCN(c1cccc(C(F)(F)F)c1)S(=O)(=O)c1ccc2c(c1)CCN2C(=O)C1CC1	27%	-1%	2%	11µM*	?
CCOC(=O)N/N=C/c1c(C)c(C(=O)c2ccc(F)cc2)n2ccccc12	-2%	-4%	3%	i	i
Cc1cccc(NC(=O)N2CCC(c3nc4ccccc4o3)CC2)c1	-10%	-8%	-5%[38.3 µM]	i	18µM*
Cc1cc(C)c2c(n1)SCC(=O)N2CC(=O)Nc1cccc(C)c1C	.	.	1%	i	i
O=C(CSc1nnc(-c2ccc3c(c2)OCO3)n1-c1ccccc1)c1ccccc1	-3%	-2%	4%	i	8.2µM*
O=C(NCc1ccccn1)c1cc(-c2ccccc2Cl)nc2ccccc12	1%	-33%	-2%	i	18µM*
Cc1ccccc1Cn1cc(S(=O)(=O)CC(=O)Nc2nccs2)c2ccccc21	-25%	0%	.	?	16µM*
CN(C)c1ccc(NC(=O)Nc2cccc(Cl)c2)cc1	-2%	-1%	8%[38.3 µM]	i	13µM*
O=C(Nc1cccc2cccnc12)OC(Cl)(Cl)Cl	.	.	0%	.	.
Cn1c(=O)n(C)c2cc(NC(=O)CCl)ccc21	18µM*	?	1%	4.6µM*	16µM*
Cc1cccc(C(=O)N2CCC(=O)N([C@H](COCc3cccc(C(F)(F)F)c3)Cc3ccccc3)CC2)c1	.	.	28%	i	23µM*
CC(C)NC(=O)N1CC[C@@]2(CCCN(C(=O)Oc3ccccc3)C2)C1	.	.	0%	.	.
COCCOC(=O)c1c(NC(=O)COC(=O)c2ccc(C)o2)sc(C(N)=O)c1C	21%	-11%	1%	i	i
CCOc1ccc(N(CC(=O)NC2CC2)S(=O)(=O)c2ccc(C)cc2)cc1	?	-55%	0%	i	i
Clc1ccc2nnnc(-c3ccccc3)c2c1	3.3µM*	?	-4%	2.6µM*	10µM*
COc1ccc(-c2c(-c3ccc(OCC(=O)NN)cc3O)n[nH]c2C(F)(F)F)cc1	23µM*	?	3%	i	i
CN(Cc1ccccc1)C(=O)c1ccccc1NC(=O)c1ccccc1	0%	-3%	-2%[38.3 µM]	i	23µM*
CC(=O)c1cccc(NC(=O)c2sc(-n3nc(C)c(CCC(C)C)c3C)nc2C)c1	.	.	-2%	i	i
CCCN1C(=O)/C(=C/c2ccc(C)o2)SC1=Nc1ccc(OCC)cc1	-4%	-5%	?	i	i
CCCCn1c(=NC(C)=O)c(C#N)cc2c(=O)n3cccc(C)c3nc21	12µM*	21µM*	8%	?	i
SMILES	MCF10A rerep	SW480 rereplic	PINK1 modulator	KB-3-1 tox	KB-V1 cytotox
O=C(NCC1CCCO1)c1coc2nc3ccccc3nc12 (configuration not stated)	21µM*	11%	5%	i	?
CCN1CCCC1CNC(=O)c1cc([N+](=O)[O-])c(N(C)C)cc1OC (configuration not stated)	?	?	3%	i	i
O=C(c1ccc(NC(=S)Nc2ccc(Cl)c(Cl)c2)cc1)N1CCCC1	7%	-3%	28µM*	i	i
COC(=O)c1cc2c(ccn2-c2ccc(F)cc2)n1C(C)C	?	18%	1%	i	i
O=S(=O)(Nc1ccc2c(c1)nc1n2CCN(Cc2ccccc2)C1)c1ccc(Cl)cc1	?	?	.	?	i
COc1cc(NC(=O)C2=C(N3CCOCC3)/C(=C/c3ccc(Cl)cc3)CC2)cc(OC)c1OC	?	-96%	17%	i	?
CC(=O)NC(Cc1ccc(F)cc1)C(=O)NC1CCN(c2ncccc2[N+](=O)[O-])CC1 (configuration not stated)	0.82µM*	-33%	2%	i	i
CCn1nnc2cc(C(=O)Nc3ccc(C)c(Cl)c3)ccc21	.	.	4%	i	?
CCCSc1ncc(Cl)c(C(=O)Nc2sc3c(c2C(=O)NCCCOC)CCCC3)n1	.	.	2%	?	i
Cc1nc(SCC(=O)NCC2CCCO2)c2c3c(sc2n1)CCCC3 (configuration not stated)	2%	1%	1%	i	?
O=S(=O)(Nc1cc(Cl)ccc1-n1cncn1)c1cc(Br)ccc1Br	?	-9%	16µM*	?	i
Cc1cccc(-c2noc(-c3ccc(Cl)cc3[N+](=O)[O-])n2)c1	?	3%	3%	i	?
COc1cccc2c1cc1c(=O)n(CC(=O)NC3CC3)nc(C)n12	.	.	-1%	.	.
Cc1cc(-n2c(C)cc(C(=O)CSc3nnc4sc5ccccc5n34)c2C)no1	22%	0%	.	i	?
COc1ccccc1/C=C/C=N/Nc1cccc(C(=O)O)c1	21µM*	7%	1%	i	i
CCN(CC)S(=O)(=O)c1c(OC)cc(C)c(Cl)c1C	19%	1.2µM*	-2%	i	i
Cc1nc(SCc2ccc(Br)cc2)[nH]c(=O)c1C	7.3µM*	-5%	4%	i	i
COc1cccc(OC)c1-c1nn2c(-c3cc(-c4ccccc4)n[nH]3)nnc2s1	15µM*	9.2µM*	17%	?	?
CCN(CC)S(=O)(=O)c1cccc(C(=O)N/N=C/c2ccc(O)c(O)c2O)c1	3%	-9%	-1%	i	i
Fc1ccc(-c2nn3c(C4COc5ccccc5O4)nnc3s2)cc1 (configuration not stated)	0%	0%	-4%	i	?
